# Bioassay records from PubChem BioAssay.
# Hits are enriched below; roughly 5.7% of the tested compounds scored in any of these assays.
# PI5P4K alpha inh = qHTS for Inhibitors of phosphatidylinositol 5-phosphate 4-kinase (PI5P4K). 330,000 tested, 1.2% active. max response, %. PI5P4Kalpha enzyme, ADP-Glo luminescence, 60 min; active compounds read low. Phosphatidylinositol 5-phosphate 4-kinase type-2 alpha (Homo sapiens), P48426; active means max response of -50% or lower; inconclusive means between -30% and -50%; inactive means -30% or higher; further: value at the top dose of about 77 µM; on the % scale 0 is the no-effect control and ±100 the full control effect
#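 Enzyme plus substrate dispensed, test compounds pinned in, then ATP (5 microM final) added. After 60 min at RT, ADP-Glo reagent 1 for 45 min and reagent 2 for 30 min preceded luminescence imaging.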
# L3MBTL1 inh = qHTS Assay for the Inhibitors of L3MBTL1 | AID 485360, 2010 | Potency, µM (series often up to 57.1 µM), for inactives: at the highest dose activity, negative = inhibition, most hits filed as inhibitors | AlphaScreen L3MBTL1–H3K9me1 peptide binding | 230,000 tested, 0.66% active | Lethal(3)malignant brain tumor-like protein 1 (Homo sapiens), Q9Y468; further: potency means the concentration at half of the fitted maximal effect; on the % scale 0 is the no-effect control and ±100 the full control effect; nearly all actives have a fitted effect of over 60% in size
#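 AlphaScreen proximity signal between nickel-chelate acceptor and streptavidin donor beads (final 10 ug/mL) reports binding of 50 nM L3MBTL1 to 75 nM biotin-H3 K9me1 peptide; complex incubated with compounds 30 min at room temperature; cefsulodin titration as control.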
# BAZ2B block = qHTS Assay for Inhibitors of BAZ2B | AlphaScreen BAZ2B-H3K14Ac peptide displacement | Potency, µM (series often up to 114 µM), without a hit: at the top dose activity change, negative = inhibition, usual class: inhibitors | 360,000 tested, 4.4% active; further: potency means the concentration at half of the fitted maximal effect; on the % scale 0 is the no-effect control and ±100 the full control effect; nearly all actives have a fitted effect of over 60% in size
#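 AlphaScreen displacement: compounds (up to 110uM) incubated 30 min at room temperature with a preformed 50 nM BAZ2B/50 nM biotinylated H3K14Ac peptide complex in PBS pH 7.4 with Tween-20. Donor and acceptor beads at 10 ug/mL final added, 20 min light-protected before reading.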
# HP1b chromo inh = HTS for Inhibitors of HP1-beta Chromodomain Interactions with Methylated Histone Tails; 390,000 tested, 0.56% active; AlphaScreen HP1-beta / biotin-H3K9me3 peptide binding; Potency, µM (titrated, usually from 114 µM), for the others: at the highest dose activity change, negative = inhibition, usual class: inhibitors; Chromobox protein homolog 1 (Homo sapiens), P83916; further: potency means the concentration at half of the fitted maximal effect; nearly all actives have a fitted effect of over 70% in size
#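 AlphaScreen: HP1-beta (50 nM) preformed 30 min with biotin-H3(1-18)K9me3 peptide (50 nM) in PBS pH 7.4, 0.01% Tween-20. Compound added for 30 min at RT, then streptavidin donor/nickel chelate acceptor beads (10 ug/mL) for 30 min.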
# JMJD2A Tudor = qHTS Assay for Inhibitors of JMJD2A-Tudor Domain. 390,000 tested, 4.4% active. AlphaScreen JMJD2A-Tudor / H3K4me3 peptide binding. Lysine-specific demethylase 4A (Homo sapiens), O75164. AID 504339, 2011. Potency, µM (series often up to 114 µM), for inactives: top-dose activity change, negative = inhibition, actives largely listed as inhibitors; further: potency means the concentration at half of the fitted maximal effect; on the % scale 0 is the no-effect control and ±100 the full control effect; nearly all actives have a fitted effect of over 50% in size
# KDM4E inh = qHTS Assay for Inhibitors of Human Jumonji Domain Containing 2E (JMJD2E); 230,000 tested, 1.6% active; JMJD2E catalytic domain, FDH-coupled NADH fluorescence (FDH is formaldehyde dehydrogenase); AID 2147, 2009; Potency, µM (doses to about 57.1 µM), without a hit: top-dose activity change, negative = inhibition, usual class: inhibitors; active means well fitted inhibition curve with a large enough effect, not every such curve was filed as active; inconclusive means small, poorly fitted or top-dose-only effect, or another doubt; inactive means no such curve, though single readings can be large or run the other way;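 further: potency means the concentration at half of the fitted maximal effect; 0% = wells with enzyme and -100% = buffer wells without enzyme; nearly all actives have a fitted effect of over 50% in size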
# Active calls of the source: *; ? = inconclusive; . = no result shown; ! = not confirmed by another sample; [ ] = another dose, or the depositor's remark. Unless noted, the call rests on the fitted dose curve; in most records, active means well fitted inhibition curve with a large enough effect; inconclusive means small, poorly fitted or top-dose-only effect; inactive means no such curve, though single readings can be large or run the other way.
SMILES,PI5P4K alpha inh,L3MBTL1 inh,BAZ2B block,HP1b chromo inh,JMJD2A Tudor,KDM4E inh
COc1cccc(CNC(=O)C2CCCN(S(=O)(=O)c3ccc4c(c3)C(C)(C)C(=O)N4C)C2)c1 (configuration not stated),2,3%,?,33%,-10%,.
CCOc1ccc(C(=O)Nc2ncn[nH]2)cc1,-2,-11%,50µM*,32%,-18%,.
Fc1cc(F)cc(-c2oncc2-c2nnnn2-c2ccccc2)c1,2,9%,3%,3%,79µM*,7%
C(=N\NC1=Nc2cccc3cccc1c23)/c1cccnc1,-9,-6%,40µM*,-31%,?,9%
COc1ccc(S(=O)(=O)N2CCN(CC(=O)c3ccc(O)c(O)c3)CC2)cc1,5,.,-38%,16%,?,.
CCC1CC=CC2C1C(=O)N(Cc1ccccc1)C2c1ccc2ccccc2c1 (configuration not stated),.,.,.,41%,-4%,.
C=CCn1c(-c2ccoc2C)n[nH]c1=S,.,.,?,12%,-1%,-9%
Cc1ccc(N(C(=O)c2csnn2)C(C(=O)NC2CCCC2)c2cccnc2)c(C)c1 (configuration not stated),-1,.,-11%,89%,-4%,.
C/C(=N\Nc1nnc(C)c(=O)[nH]1)C(=O)O,.,12%,13µM*,37%,?,-3%
CNC(=S)N/N=C(\C)c1ccc2c(c1)OCO2,-65*,-18%,?,10%,-33%,-7%
COc1cc(/C=C2/C(=O)N(c3ccc(Br)cc3)N=C2C)cc([N+](=O)[O-])c1O,.,.,-33%,.,.,.
CC(C)(/C=N/O)/[N+]([O-])=C/c1ccco1,2,-4%,0%,26%,-11%,3%
CC(C)OCc1cc(CN2CCN(c3ccccc3)CC2)c(O)c2ncccc12,.,.,8.9µM*,21%,25µM*,.
COc1cccc(C(=O)N2CCN(C3CCN(Cc4ccccc4)CC3)CC2)c1,.,.,28µM*,.,.,?
Cc1cc(/C=N/NC(N)=S)c(C)n1-c1cccc(Cl)c1,-4,-14%,?,?,?,10%
C#CCOCCOCCOCCNc1nc(N2CCN(C(=O)Cn3cc(CCCN=C(N)N)nn3)CC2)nc(N2CCN(C(=O)[C@H]([C@@H](C)CC)n3cc(CCCCN)nn3)CC2)n1,-9,4%,7%,34%,-5%,.
C[C@H]1Cc2c(-c3ccccc3)nc3c(c2CO1)CN(C(=O)NCc1ccco1)CC3,.,.,.,.,.,6%[11.4 µM]
CNc1ccc(Br)cc(C(=O)/C=C/c2ccc(OC)cc2)c1=O,-25,-16%,45µM*,-9%,-31%,25µM*
O=[N+]([O-])c1cc(-c2nc(-c3cccnc3)no2)ccc1NCc1ccccc1,.,.,-9%,28%,-19%,.
CCOC(=O)CNC(=O)N1CCCN(S(=O)(=O)c2ccc3c(ccn3CC)c2)CC1,.,.,0%,12%[57 µM],-21%,.
COc1ccc(N2CCN(c3oc(-c4ccc(OC)c(OC)c4)nc3C#N)CC2)cc1,0,.,?,7%,-8%,5%
Cc1ccccc1C1C(C#N)=C2N=C(N)c3c(sc4c3CCCCC4)N2C2=C1C(=O)CCC2 (configuration not stated),-19,-19%,45µM*,16%,-23%[57.1 µM],0%
COc1ccccc1NC(=O)C(=O)N/N=C(\C)CC(=O)Nc1ccccn1,4,4%,79µM*,44%,-8%,9%
C=CCCCCCCCCCCCc1ccco1,.,.,.,.,.,-3%
CC(C)C[C@H](NC(=O)c1nc[nH]c1C(=O)N[C@@H](CCCCN)C(=O)OC(C)(C)C)C(=O)OC(C)(C)C,19,-2%,.,32%,-35%,.
SMILES,PI5P4K alpha inh,L3MBTL1 inh,BAZ2B block,HP1b chromo inh,JMJD2A Tudor,KDM4E inh
CCC(CO)Oc1cc(NCc2ccc(C(C)(C)C)cc2)c2ncn(C(C)C)c2c1 (configuration not stated),0,-14%,.,-17%,25µM*,.
CCOc1ccc(-c2csc(Cn3c(CN4CCN(C)CC4)nc4ccccc4c3=O)n2)cc1,-10,-11%,?,?,22µM*,-8%
CN(C)Cc1nc2ccccc2c(=O)n1Cc1nc(-c2cc3ccccc3o2)cs1,-2,-6%,?,-14%,50µM*,-13%
C#CCOCCOCCOCCNc1nc(N2CCN(C(=O)C([C@@H](C)O)n3cc([C@@H](N)CCCCN)nn3)CC2)nc(N2CCN(C(=O)[C@H](CCCCN)n3cc([C@@H](N)CC(N)=O)nn3)CC2)n1 (some centres not stated),-11,2%,.,13%,79µM*,.
COc1ccc(C2=NN(C(=O)CCCC(=O)O)C(c3cn(-c4ccccc4)nc3-c3ccccc3)C2)cc1 (configuration not stated),13,.,56µM*,32%,56µM*,0%
Cc1nn(C(=O)c2ccccc2F)c(C)c1S(=O)(=O)N1CCOCC1,.,.,-3%,31%[57 µM],-12%,.
CC1=NN(c2ccccc2)C(=O)/C1=C/c1cn(C)c2ccccc12,24,?,5µM*,11µM*,6.3µM*,-8%
N#Cc1c(Nc2ccc(Cl)cc2)s[nH]c1=O,?,.,-5%,-5%,79µM*,-12%
CCC(=O)NC(c1ccc(OC)cc1)c1c(O)ccc2ccccc12 (configuration not stated),3,-1%,-25%,14%,-33%,?
Cc1cc(-c2ccc(S(=O)(=O)Nc3ccc(Cl)cc3C)cc2)on1,.,.,-2%,62%,15%,.
O=S(=O)(c1ccc(=S)[nH]c1)N1CCCCCC1,-2,9%,1%,32%,4%,.
O=C(COC(=O)c1cc(-c2ccco2)nc2ccccc12)NCc1ccccc1,?,.,10%,26%,-8%,?
O=C(O)c1ccc2c(=O)n3c(nc2c1)/C(=C/c1ccccc1OC(F)F)CC3,?,.,-34%,46%,-5%,.
C=CCn1c(-c2cccn(Cc3ccc(Cl)cc3Cl)c2=O)n[nH]c1=S,.,2%,8%,12%,56µM*,-28%
N#CCOc1ccccc1CNC[C@H]1O[C@@H](n2cnc3c(=O)[nH]c(N)nc32)[C@H](O)[C@@H]1O,-2,.,.,.,.,.
COc1ccc(NC(=O)CSc2nc3[nH]ncc3c(=O)[nH]2)c(OC)c1,-8,6%,-5%,4%,-10%,.
O=C(CNCc1ccc(Cl)cc1)N1CCc2ccccc2C1,2,.,?,-34%,22µM*,.
Cc1cccc(OCCCN2CCOCC2)c1C,1,5%,?,?,25µM*,.
C=CCn1c(C(C)NC(=O)c2cccc(C)c2)n[nH]c1=S (configuration not stated),-5,3%,-4%,39%,18µM*,?
COC/C=C/C1=CC2=CC(=O)C(C)(OC(=O)c3cnc4ccccc4n3)C(=O)C2=CN1CCCCO (configuration not stated),-14,.,-27%,28%,-20%,8.9µM*!
